Screens: PubChem, National Center for Advancing Translational Sciences (NCATS)
ELG1 DNA repair = qHTS screen for small molecules that inhibit ELG1-dependent DNA repair in human embryonic kidney (HEK293T) cells expressing luciferase-tagged ELG1 | HEK293T ELG1-luciferase reporter, luminescence, 16 h; DNA damage induced by 5-fluorouridine | Potency, µM (doses to about 46.1 µM), inactives show at the top dose activity change, negative = inhibition, actives largely listed as inhibitors | actives 2.3% (n = 330,000); note: % is set by controls: 0 for no effect and ±100 for the full control effect; nearly all actives have a fitted effect of over 55% in size
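Reporter activity after DNA damage by 5-fluorouridine is monitored. Compound-treated cells incubate 16 hr at 37 °C, then ONE-Glo is added for 30 min before luminescence reading.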
KB-3-1 tox = qHTS assay for MDR1-selective chemotherapeutics: Primary screen using the parental adenocarcinoma cell KB-3-1; actives 1.4% (n = 400,000); Potency, µM (titrated, usually from 46.1 µM), hits mostly cytotoxic; KB-3-1 viability, CellTiter-Glo ATP luminescence, 72 h; AID 1347075, 2019; note: % is set by controls: 0 for no effect and ±100 for the full control effect; nearly all actives have a fitted effect of over 60% in size
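Using CellTiter-Glo luminescence, growth of non-resistant KB-3-1 adenocarcinoma cells is assessed 72 h after pin-tool compound addition at 37 °C. Normalized responses across the concentration series yield fitted curves.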
KB-V1 MDR tox = qHTS assay for MDR1-selective chemotherapeutics: Primary screen using the drug-selected MDR subline cells KB-V1; actives 3.4% (n = 400,000); Potency, µM (highest dose often 46.1 µM), most hits filed as cytotoxic; KB-V1 MDR cells viability, CellTiter-Glo, 72 h; AID 1347076, 2019; note: % is set by controls: 0 for no effect and ±100 for the full control effect; nearly all actives have a fitted effect of over 60% in size
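Cells of the MDR subline KB-V1 are plated, dosed with compound at multiple concentrations, and incubated 72 h at 37 degrees C; CellTiter-Glo is then added and luminescence read after 10 min.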
SW480 rerep = A quantitative high throughput screen for small molecules that induce DNA re-replication in SW480 colon adenocarcinoma cells; SW480 DNA re-replication, Hoechst DNA content imaging, 48 h; actives 1.8% (n = 340,000); Potency, µM (doses to about 46.1 µM), for the others: top-dose re-replication activation, most hits filed as activators; note: % of control where 0% means no effect; nearly all actives have a fitted effect of over 55% in size
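Cells (250 per well) received 23 nL compound or DMSO by pin tool and were kept 48 hr at 37 C, 5% CO2. Nuclei were then stained with Hoechst for 40 min and scanned for DNA content.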
MCF10A rereplic = A quantitative high throughput screen for small molecules that induce DNA re-replication in MCF 10a normal breast cells. MCF 10A DNA re-replication, Hoechst nuclear intensity, 48 h. Potency, µM (titrated, usually from 46.1 µM), for the others: at the top dose activity, positive = re-replication, actives largely listed as activators. actives 2.9% (n = 350,000); note: % of control where 0% means no effect; nearly all actives have a fitted effect of over 50% in size
* marks the source's active call; other numbers are inactive results; i = inactive; ? = inconclusive; / = no result given; ! = not confirmed by another sample; [ ] = dose if it differs, or a comment. Hits are enriched below; roughly 8.1% of the tested compounds scored in any of these assays. Calls come from the whole dose curve; as a rule, active = well fitted curve in the direction sought with a large enough effect; inconclusive = small, poorly fitted or top-dose-only effect, or another doubt; inactive = no such curve, though single readings can be large; an effect the other way counts as inactive or inconclusive. Potency is the fitted concentration of half-maximal effect.

SMILES	ELG1 DNA repair	KB-3-1 tox	KB-V1 MDR tox	SW480 rerep	MCF10A rereplic
CCOC(=O)[C@]12Cc3cc(C)ccc3[C@H]1N(Cc1ccccc1)C(=O)c1cc(OC)ccc12	/	18µM*	9.2µM*	/	/
O=C1NCN(c2ccccc2)C12CCN(C(c1ccnc3ccccc13)c1nnnn1C1CCCCC1)CC2 (stereo not given)	/	i	i	/	/
CCOC(=O)C1(CCc2ccccc2)CCN(C(C)CSC)CC1 (stereo not given)	/	i	i	-8%	11%
CCOC(=O)C(O)(c1ccc(N(CC)S(=O)(=O)c2ccc(C)cc2)cc1)C(F)(F)F (stereo not given)	-7%	i	18µM*	?	?
CCOC(=O)[C@]12Cc3cc(OC)ccc3[C@H]1N(C)C(=O)c1cc(OC)ccc12	/	3.7µM*	?	/	/
CC(=O)OC1CC[C@@]2(C)C(=CC(=O)C3C4CCC(OC(C)=O)[C@@]4(C)CCC32)C1 (stereo not given in full)	/	i	i	-23%	1%
Cc1cccn2c(=O)c3c(nc12)N1CCc2ccccc2C1C1(C3)C(=O)NC(=O)N(C)C1=O (stereo not given)	13µM*	i	?	-2%	-5%
CN1CC(C(=O)c2cccc(C(F)(F)F)c2)C(c2ccc(Cl)cc2)C1 (stereo not given)	-1%	i	i	12%	18%
c1cc2c(cc1N1CCCCC1)C1CC2CCN1 (stereo not given)	/	i	i	-2%	?
CC1=CC(C)CC(C)OC(=O)CC(c2ccc(O)cc2)NC(=O)C(Cc2c(Br)[nH]c3ccccc23)N(C)C(=O)C(C)NC(=O)C(C)C1 (stereo not given)	/	0.18µM*	1.6µM*	0.12µM*	?
COC(=O)C1=C(C)NC(C)=C(C(=O)OC)C1c1ccccc1[N+](=O)[O-]	10µM*	i	8.2µM*!	?	?
CCN(CC(=O)Nc1ccc(NC(C)=O)cc1)C(=O)CSC(c1ccccc1)c1ccccc1	?	i	i	-18%	8%
C[C@@H]1CN([C@@H](C)CO)C(=O)CCCn2nncc2CO[C@H]1CN(C)C(=O)Oc1cccc2ccccc12	/	i	i	/	/
CN(C)CC(C(=O)Cc1ccccc1)c1ccccc1 (stereo not given)	/	8.2µM*	?	4.6µM*	13µM*
CC(=O)N1CC(=O)Nc2ccc(F)cc2C1c1ccccc1 (stereo not given)	22%	i	i	-8%	-1%
Cc1nc2cc(C(F)(F)F)ccc2n1C1CCN(Cc2nnnn2Cc2ccc3c(c2)OCO3)CC1	6.5µM*	?	18µM*	14%	?
CC1=CC2OC3CC4OC(=O)C=CC=CC(C(C)O)OCC(O)C5(C)OC5C(=O)OCC2(CC1O)C4(C)C31CO1 (stereo not given)	/	0.015µM*	?	15%	16%
CNc1ccc2oc(C[C@H]3O[C@@]4(CC[C@H]3C)O[C@H]([C@H](C)C(=O)c3ccc[nH]3)[C@H](C)C[C@H]4C)nc2c1C(=O)O	5.8µM*	4.1µM*	3.7µM*	?	4.6µM*
CN1CCN(CCOC2c3ccccc3CSc3ccc(Cl)cc32)CC1 (stereo not given)	-22%	?	?	?	23µM*
O=[N+]([O-])c1ccc(O)c([N+](=O)[O-])c1	/	i	?	-87%	1%
O=C(COC(=O)Cc1ccccc1)Nc1nnc(-c2ccccc2)o1	9%	i	i	-85%	-14%
C[C@@H]1O[C@@H](O[C@@H]2C=C3CC[C@@H]4[C@@H](CC[C@]5(C)[C@H](c6ccc(=O)oc6)CC[C@@]45O)[C@@]3(C)CC2)[C@H](O)[C@H](O)[C@H]1O	/	0.012µM*	0.92µM*	/	/
CC(C)CCNC(=O)CSc1nc2ccccc2c(=O)[nH]1	23%	i	16µM*	-12%	2%
Cc1nc2c(=O)n(C)c(=O)nc-2n(C)n1	1.8µM*	5.2µM*	6.5µM*	0.52µM*	9.2µM*
O=[N+]([O-])c1ccc(Cl)c([N+](=O)[O-])c1	?	?	16µM*	?	?
SMILES	ELG1 DNA repair	KB-3-1 tox	KB-V1 MDR tox	SW480 rerep	MCF10A rereplic
CN1CCC(N(C)c2ncnc3ccc(Br)cc23)CC1	?	i	i	4%	8%
C=C1C(=O)OC2CC(C)C3C=CC(=O)C3(C)C(O)C12 (stereo not given)	/	3.3µM*	3.7µM*	?	18%
CC(=O)c1cn(Cc2ccc(F)cc2)c2ccccc12	-9%	i	?	2%	?
COC(=O)[C@@H]1N=C(c2ccc(OC)cc2)O[C@]12C(=O)N(Cc1ccccc1)c1ccccc12	/	i	?	/	/
CCCCn1c(O)c(C(CC)=Nc2ccc(C(=O)O)cc2)c(=O)[nH]c1=O	?	i	i	1%	-17%
COC(=O)C1=C(c2cc3ccccc3s2)C[C@@H]2CC[C@H]1N2C(=O)N1CCC(O)CC1	/	?	i	1%	20%
O=c1[nH]c(=S)n(-c2cccc(C(F)(F)F)c2)c(O)c1C=NCCN1CCNCC1	?	i	i	-3%	-1%
CCCCc1nc2ccccc2c(=O)n1-c1ccc(O)cc1	?	i	i	0%	?
C[C@]12CC[C@H]3C(CCC4(O)CC(O)CC[C@]34C=O)C1=CC[C@H]2c1ccc(=O)oc1 (stereo not given in full)	?	23µM*	i	?	20%
C#CCNc1ccncc1S(=O)(=O)NC(=O)NC(C)C	0%	i	i	-8%	-4%
CN1CCN(c2ccc([N+](=O)[O-])c3no[n+]([O-])c23)CC1	3.3µM*	?	?	?	2.3µM*
C[C@]12CC[C@H](O)C[C@H]1CC[C@@H]1[C@@H]2C[C@@H](O)[C@]2(C)[C@@H](C3=CC(=O)OC3)CC[C@]12O	?	1.3µM*	1.6µM*	?	?
C[C@@H]1CN([C@@H](C)CO)C(=O)CCCn2nncc2CO[C@@H]1CN(C)C(=O)Oc1ccccc1	/	i	i	/	/
OC1(c2ccc(F)cc2)CC2CCC(C1)N2Cc1nnnn1C1CCCC1 (stereo not given)	?	i	i	-10%	7%
C=CCn1c(O)c(C(C)=NCCC(c2ccccc2)c2ccccc2)c(=O)[nH]c1=O	7.3µM*	i	?	32%	1%
O=c1[nH]c(=S)n(C2CC2)c(O)c1C=NCc1cccnc1	-4%	i	i	-3%	-4%
CC(=O)Nc1ccccc1C(=O)OCc1ccc(C(=O)c2ccccc2)cc1	-13%	?	6.5µM*	25%	?
